Laboratory results reported in PubChem BioAssay.
The source made the active and inactive calls. Unless noted, how the calls were made is not given here.

What was measured:
[1] = tested on: Wnt5a (protein binding on small-molecule microarray); experiment: Wnt5a binders on small-molecule microarray, primary screen, biophysical, 635/667 nm fluorescence (AID 1142); settings: 635 nm fluorescence, higher = more signal;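 further: fluorescence read at 667 nm with signal to noise per printed feature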
[2] = cell viability in Huh7 cells, primary screen, cytotoxicity control for HCV replication inhibitor project, CellTiter-Glo luminescence, basal, 48 h (AID 1143); settings: Huh7 HCV replicon, higher = more signal, called active from +8 up or from −8 down;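 further: Huh7 hepatoma cells carrying a hepatitis C replication reporter with no stimulus; test concentration not given here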
[3] = P. aeruginosa biofilm formation inhibitors, primary screen, PAO1 strain, BacTiter-Glo luminescence, LB-PBS (AID 1144); settings: 12 h, higher = more signal
[4] = CREB reporter modulators without forskolin, primary screen, cell-based, PC12, CRE-LacZ reporter, unstimulated (AID 1145); settings: no forskolin, luminescence, 4.5 h, higher = more signal, called active from +8 up or from −8 down
[5] = CREB reporter modulators under forskolin, primary screen, cell-based, PC12, CRE-LacZ reporter, forskolin-stimulated (AID 1146); settings: luminescence, 4.5 h, higher = more signal, called active from +8 up or from −8 down;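 further: PC12 cells with 6xCRE LacZ reporter stimulated by forskolin 10 µM; beta-galactosidase reporter signal reflecting CREB driven transcription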
[6] = target: Streptavidin (Streptomyces avidinii) (UniProt P22629); experiment: streptavidin binders on small-molecule microarray, primary screen, artefact control for SMM compound annotation, biophysical, 635/667 nm fluorescence (AID 1147); settings: streptavidin binding, higher = more signal;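 further: signal reflects streptavidin binding to arrayed compounds as a control protein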
[7] = small-molecule binders of probe aInhba, primary screen, biochemical, small-molecule microarray, 635/667 nm fluorescence (AID 1148); settings: higher = more signal;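 further: score merges 667nm spot fluorescence with signal-to-noise for antibody binding to printed compounds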
Torsin-1A (Homo sapiens) [8] = target: Torsin-1A (Homo sapiens) (UniProt O14656); experiment: torsin A binders from cell lysate, primary screen, small-molecule microarray, wild-type, 635/667 nm (AID 1149); settings: COS7 hTOR1A-WT lysate, 635 nm fluorescence, higher = more signal
Torsin-1A (Homo sapiens) [9] = target: Torsin-1A (Homo sapiens) (UniProt O14656); experiment: small-molecule binders of mutant TOR1A in lysate, primary screen, cell lysate, small-molecule microarray, COS7 lysate, 635/667 nm fluorescence (AID 1150); settings: COS7 hTOR1A mutant lysate, 635 nm fluorescence, higher = more signal;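 further: score pools 667 nm emission and signal to noise measuring lysate protein binding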
[10] = tested on: Sonic hedgehog protein (Shh); experiment: small-molecule binders of Shh protein, primary screen, biochemical, small-molecule microarray, 635/667 nm fluorescence (AID 1151); settings: small-molecule microarray binding, 635 nm fluorescence; higher = more signal;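 further: Shh protein binding to compounds spotted on small-molecule microarray slides; score combines spot fluorescence intensity with signal-to-noise across triplicate slides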
[11] = E. coli DRC41 culture turbidity changes, primary screen, E. coli filamentation inducer project, strain DRC41, OD650, 48 h (AID 1152);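 further: E. coli MC1000 strain DRC41 lacking acrAB efflux pump and sulA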; settings: E. coli DRC41 (acrAB sulA), higher = more signal, called active from +8 up or from −8 down
[12] = small-molecule binders of probe aLefty1, primary screen, biochemical, small-molecule microarray, 635/667 nm fluorescence (AID 1153); settings: higher = more signal;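 further: score merges spot fluorescence with signal-to-noise ratio from the scanned slide images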
[13] = PSAC antagonists in infected red cells, primary screen, cell-based, P. falciparum Indochina, OD700, 1 h (AID 1154); settings: P. falciparum Indochina infected RBC osmotic lysis, higher = more signal, called active from +8 up or from −8 down
[14] = PSAC antagonists in infected red cells, primary screen, cell-based, P. falciparum Indochina, OD700, 2 h (AID 1155);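 further: lysis reports solute entry through the parasite surface anion channel PSAC; channel blockers reduce lysis of infected cells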; settings: P. falciparum Indochina infected erythrocytes, osmotic lysis OD700; higher = more signal, called active from +8 up or from −8 down
[15] = osmotic lysis modulators in infected erythrocytes, primary screen, PSAC antagonist project, cell-based, P. falciparum Indochina, OD700, 3 h (AID 1156); settings: higher = more signal, called active from +8 up or from −8 down
[16] = PSAC antagonists in infected red cells, primary screen, cell-based, P. falciparum Indochina, OD700, 18 h (AID 1157); settings: P. falciparum Indochina infected erythrocytes, osmotic lysis OD700, 18 h; higher = more signal, called active from +8 up or from −8 down
[17] = modulators of S6 phosphorylation in cells, primary screen, cell-based, A549, cytoblot, luminescence, serum-stimulated (AID 1158); settings: A549 phospho-S6 cytoblot, 5 h, higher = more signal;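 further: serum-stimulated A549 lung adenocarcinoma cells; signal is phosphorylated S6 detected by cytoblot immunostaining with HRP secondary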
[18] = target: NADPH oxidase 2 (Homo sapiens) (UniProt P04839); experiment: NOX2-dependent H2O2 signal modulators, primary screen, NOX inhibitor project, cell-based, HEK293-NOX2, PMA-stimulated, Amplex Red fluorescence (AID 1159); settings: 45 min, higher = more signal, called active from +8 up or from −8 down; further: test concentration not given here
[19] = target: NADPH oxidase 4 (Homo sapiens) (UniProt Q9NPH5); experiment: NOX4-dependent H2O2 signal modulators, primary screen, NOX inhibitor project, cell-based, HEK293-NOX4, tetracycline-induced, Amplex Red fluorescence (AID 1160); settings: 45 min, higher = more signal, called active from +8 up or from −8 down
[20] = target: NADPH oxidase 5 (Homo sapiens) (UniProt Q96PH1); experiment: NOX5-dependent H2O2 signal modulators, primary screen, NOX inhibitor project, cell-based, HEK293-NOX5, Amplex Red fluorescence (AID 1161); settings: HEK293-NOX5, ionomycin, 45 min, higher = more signal
Sequence of NADPH oxidase 5 (Homo sapiens) (Q96PH1 whole entry, looked up): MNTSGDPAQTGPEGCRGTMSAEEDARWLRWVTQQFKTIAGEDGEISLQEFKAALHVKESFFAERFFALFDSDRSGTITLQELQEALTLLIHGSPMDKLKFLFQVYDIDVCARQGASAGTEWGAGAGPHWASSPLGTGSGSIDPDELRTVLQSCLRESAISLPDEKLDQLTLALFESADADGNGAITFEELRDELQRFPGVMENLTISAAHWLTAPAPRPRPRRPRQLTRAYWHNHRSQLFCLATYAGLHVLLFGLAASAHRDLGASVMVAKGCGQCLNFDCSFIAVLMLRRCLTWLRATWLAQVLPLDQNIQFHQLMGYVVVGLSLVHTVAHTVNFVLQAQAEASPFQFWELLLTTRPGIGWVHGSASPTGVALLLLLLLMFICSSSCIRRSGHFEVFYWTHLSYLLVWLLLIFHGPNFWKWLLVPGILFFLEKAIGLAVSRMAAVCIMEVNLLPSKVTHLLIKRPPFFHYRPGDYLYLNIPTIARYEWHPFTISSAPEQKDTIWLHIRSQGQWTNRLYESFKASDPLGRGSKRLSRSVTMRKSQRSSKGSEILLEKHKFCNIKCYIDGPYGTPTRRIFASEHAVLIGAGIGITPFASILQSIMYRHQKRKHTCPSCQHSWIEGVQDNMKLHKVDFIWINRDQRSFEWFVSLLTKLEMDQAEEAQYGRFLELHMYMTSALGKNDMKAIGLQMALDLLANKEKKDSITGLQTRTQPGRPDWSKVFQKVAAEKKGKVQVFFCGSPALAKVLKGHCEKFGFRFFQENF

Sequence of NADPH oxidase 4 (Homo sapiens) (Q9NPH5 whole entry, looked up): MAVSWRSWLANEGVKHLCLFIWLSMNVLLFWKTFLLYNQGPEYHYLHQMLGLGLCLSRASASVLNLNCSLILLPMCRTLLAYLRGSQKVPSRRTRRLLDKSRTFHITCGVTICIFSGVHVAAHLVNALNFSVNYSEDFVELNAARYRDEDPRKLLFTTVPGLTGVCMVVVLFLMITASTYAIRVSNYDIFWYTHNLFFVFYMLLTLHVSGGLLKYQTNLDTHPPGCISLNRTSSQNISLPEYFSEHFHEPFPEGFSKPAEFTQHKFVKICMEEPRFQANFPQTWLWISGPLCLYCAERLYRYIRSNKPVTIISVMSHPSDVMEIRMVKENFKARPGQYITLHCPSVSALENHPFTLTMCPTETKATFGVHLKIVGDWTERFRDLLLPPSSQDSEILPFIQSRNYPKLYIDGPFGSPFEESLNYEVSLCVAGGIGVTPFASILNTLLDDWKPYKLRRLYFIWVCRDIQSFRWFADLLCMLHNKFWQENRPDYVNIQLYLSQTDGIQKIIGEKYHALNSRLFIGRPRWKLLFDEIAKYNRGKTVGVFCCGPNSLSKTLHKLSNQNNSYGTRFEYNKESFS
Sequence of Streptavidin (Streptomyces avidinii) (P22629 whole entry, looked up): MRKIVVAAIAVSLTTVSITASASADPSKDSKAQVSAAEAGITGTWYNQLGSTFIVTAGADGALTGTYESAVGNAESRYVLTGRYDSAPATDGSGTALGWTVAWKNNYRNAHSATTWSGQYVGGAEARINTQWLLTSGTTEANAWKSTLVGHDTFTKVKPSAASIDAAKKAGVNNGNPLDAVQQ
Sequence of Torsin-1A (Homo sapiens) (O14656 whole entry, looked up): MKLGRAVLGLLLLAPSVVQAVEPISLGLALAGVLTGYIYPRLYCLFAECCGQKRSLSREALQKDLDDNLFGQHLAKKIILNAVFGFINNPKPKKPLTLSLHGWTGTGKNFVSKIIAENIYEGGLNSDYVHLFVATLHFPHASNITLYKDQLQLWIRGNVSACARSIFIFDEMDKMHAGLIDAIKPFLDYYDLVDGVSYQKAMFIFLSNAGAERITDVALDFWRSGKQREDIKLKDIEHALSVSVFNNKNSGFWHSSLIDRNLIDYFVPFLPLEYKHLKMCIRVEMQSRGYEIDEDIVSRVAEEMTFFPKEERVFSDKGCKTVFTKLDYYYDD
Sequence of NADPH oxidase 2 (Homo sapiens) (P04839 whole entry, looked up): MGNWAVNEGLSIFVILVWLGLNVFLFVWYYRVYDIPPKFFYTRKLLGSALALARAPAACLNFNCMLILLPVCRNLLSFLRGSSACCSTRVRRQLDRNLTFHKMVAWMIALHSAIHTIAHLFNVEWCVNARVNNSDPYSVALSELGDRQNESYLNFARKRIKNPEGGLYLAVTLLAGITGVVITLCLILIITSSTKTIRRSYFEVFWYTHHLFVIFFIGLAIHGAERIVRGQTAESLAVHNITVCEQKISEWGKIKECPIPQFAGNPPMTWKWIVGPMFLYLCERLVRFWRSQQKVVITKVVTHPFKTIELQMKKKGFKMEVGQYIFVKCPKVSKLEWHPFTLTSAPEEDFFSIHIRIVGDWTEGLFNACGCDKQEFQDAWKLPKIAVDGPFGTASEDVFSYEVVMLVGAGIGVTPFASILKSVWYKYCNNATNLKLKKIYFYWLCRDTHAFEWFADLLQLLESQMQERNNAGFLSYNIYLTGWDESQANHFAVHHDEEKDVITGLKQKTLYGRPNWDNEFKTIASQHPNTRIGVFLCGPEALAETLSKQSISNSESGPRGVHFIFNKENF

Structure (SMILES)	composite z-score [1]	z-score [2]	z-score [3]	z-score [4]	z-score [5]	composite z-score [6]	composite z-score [7]	composite z-score (Torsin-1A (Homo sapiens) [8])	composite z-score (Torsin-1A (Homo sapiens) [9])	composite z-score [10]	z-score [11]	composite z-score [12]	z-score [13]	z-score [14]	z-score [15]	z-score [16]	z-score [17]	z-score [18]	z-score [19]	z-score [20]
C[C@]1(C(=O)O)c2ccccc2C(=O)N(Cc2ccc(OC(F)(F)F)cc2)[C@H]1c1ccc(CO)cc1	0.386	-0.17 (inactive)	-0.526 (inactive)	0.118 (inactive)	-0.48 (inactive)	-0.129	0.053	0.45	0.522	-0.261	0.026 (inactive)	0.227	3.93 (inactive)	0.789 (inactive)	0.503 (inactive)	0.18 (inactive)	-0.115	0.948 (inactive)	0.41 (inactive)	-0.52
COC(=O)C(CC#Cc1ccc2c(c1)[C@]1(C(=O)N2)[C@H](c2ccc(OCCO)cc2)N2[C@H](c3ccccc3)[C@H](c3ccccc3)OC(=O)[C@H]2[C@@H]1C(=O)N1CCN(c2ncccn2)CC1)C(=O)OC	0.419	-0.339 (inactive)	-0.961 (inactive)	-0.554 (inactive)	1.27 (inactive)	0.862	0.306	0.272	0.666	1.2	-0.34 (inactive)	0.53	4.2 (inactive)	1.62 (inactive)	0.257 (inactive)	0.539 (inactive)	-0.454	1.46 (inactive)	1.05 (inactive)	1.52
CCOC(=O)C1=CCC(c2ccccc2)N(S(=O)(=O)c2ccc([N+](=O)[O-])cc2)C1 (stereo not given)	-0.206	-3.61 (inactive)	0.697 (inactive)	1.23 (inactive)	-0.536 (inactive)	0.108	-0.128	0.331	0.458	0.188	-0.72 (inactive)	0.0451	2.62 (inactive)	0.987 (inactive)	1.4 (inactive)	0.46 (inactive)	-0.412	0.528 (inactive)	-0.114 (inactive)	-0.023
Cc1ccccc1C(O)C1C=CC2C(=O)N(c3ccccc3)C(=O)C2N1Nc1ccc([N+](=O)[O-])cc1 (stereo not given)	-0.0078	-0.52 (inactive)	-0.35 (inactive)	0.78 (inactive)	0.598 (inactive)	1.77	0.3	0.992	0.593	0.176	-0.467 (inactive)	0.186	26.5 (active)	11.2 (active)	2.6 (inactive)	1.52 (inactive)	-0.483	-1.29 (inactive)	-3.58 (inactive)	-1.83
[N-]=[N+]=Nc1ccccc1[C@@H]1OC(c2ccc(OCCCO)cc2)=N[C@]1(Cc1ccccc1)C(=O)NCc1ccccc1	0.792	-3.97 (inactive)	-0.065 (inactive)	0.143 (inactive)	-0.757 (inactive)	1.45	0.38	0.662	1.09	0.263	-0.165 (inactive)	0.703	31.6 (active)	29.2 (active)	3.08 (inactive)	7.04 (inactive)	-0.403	-2.11 (inactive)	1.15 (inactive)	0.377
C=C(COC)C(=O)CC[C@H](OC(C)=O)c1ccc(OCCO)cc1	0.632	-3.53 (inactive)	-0.856 (inactive)	2.77 (inactive)	1.69 (inactive)	-0.0693	-0.0675	1.2	0.647	1.85	1.5 (inactive)	-0.0984	4.92 (inactive)	-1.68 (inactive)	1.91 (inactive)	-1.85 (inactive)	0.534	-2.84 (inactive)	-1.63 (inactive)	-2.22
CCCNC(=O)[C@@]1(Sc2ccc(C)cc2)CC(=O)N(C(C)C)[C@@H]1c1ccc(CO)cc1I	-0.272	-1.07 (inactive)	0.767 (inactive)	-0.412 (inactive)	0.892 (inactive)	-1	-0.186	0.0671	0.157	-0.42	-0.236 (inactive)	-0.0046	5.82 (inactive)	0.424 (inactive)	0.0627 (inactive)	0.108 (inactive)	-0.198	2.46 (inactive)	-2.43 (inactive)	0.276
CN1C(=O)C2C=CC(C(O)c3ccc(F)cc3)N(NC(=O)OC(C)(C)C)C2C1=O (stereo not given)	0.155	-0.134 (inactive)	0.193 (inactive)	0.436 (inactive)	0.84 (inactive)	1.43	0.0705	0.0284	-0.0455	-0.761	-1.73 (inactive)	0.101	-0.468 (inactive)	0.477 (inactive)	0.008 (inactive)	0.901 (inactive)	-1.28	-0.46 (inactive)	-0.56 (inactive)	-0.481
[N-]=[N+]=NCc1ccccc1[C@H]1OC(c2ccc(OCCCO)cc2)=N[C@@]1(CCS(=O)(=O)c1ccccc1)C(=O)NCc1ccccc1	0.486	-1.14 (inactive)	0.318 (inactive)	0.549 (inactive)	-0.0054 (inactive)	1.25	0.282	0.61	0.563	-0.081	1.14 (inactive)	-0.271	25 (active)	8.39 (active)	1.49 (inactive)	1.38 (inactive)	0.127	2.27 (inactive)	0.837 (inactive)	-0.887
